Publication PMC5540273 (PLoS ONE, 2017)

Key:
Settings in all cases: concentration: 1 μM, replicates: in singlicate; n = 1
[1] = test system: T1, TIE2
T1 construct: gene TEK

[2] = test system: TLK1
[3] = test system: TLK2
[4] = test system: TNIK
[5] = test system: TNK1
[6] = test system: TNK2
[7] = test system: TNNI3K
[8] = test system: T2, TRKA
T2 construct: gene NTRK1

[9] = test system: TRKB
[10] = test system: T3, TRKC
T3 construct: gene NTRK3

[11] = test system: TRPM6
[12] = test system: TSSK1B
[13] = test system: TSSK3
[14] = test system: TTK
[15] = test system: TXK
[16] = test system: TYK2(JH1domain-catalytic)
[17] = test system: TYK2(JH2domain-pseudokinase)
[18] = test system: TYRO3
[19] = test system: ULK1
[20] = test system: ULK2
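Further: KINOMEscan kinase panel screen.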

| Structure (SMILES) | %Inh [1] [%] | %Inh [2] [%] | %Inh [3] [%] | %Inh [4] [%] | %Inh [5] [%] | %Inh [6] [%] | %Inh [7] [%] | %Inh [8] [%] | %Inh [9] [%] | %Inh [10] [%] | %Inh [11] [%] | %Inh [12] [%] | %Inh [13] [%] | %Inh [14] [%] | %Inh [15] [%] | %Inh [16] [%] | %Inh [17] [%] | %Inh [18] [%] | %Inh [19] [%] | %Inh [20] [%] |
| --- | --- | --- | --- | --- | --- | --- | --- | --- | --- | --- | --- | --- | --- | --- | --- | --- | --- | --- | --- | --- |
| CCn1c(-c2ccoc2)nc2cnccc21 [SB-733887] | 7 | 0 | 0 | 0 | 0 | 3 | 11 | 0 | 41 | 13 | 52 | 0 | 6 | 0 | 28 | 27 | 50 | 0 | 29 | 4 |
| O=C(NCc1cccs1)c1cc(C(=O)c2c(Cl)cccc2Cl)c[nH]1 [GW823670] | 2 | 0 | 0 | 5 | 26 | 0 | 0 | 0 | 0 | 0 | 0 | 18 | 0 | 9 | 0 | 1 | 0 | 0 | 0 | 29 |
| FC(F)(F)c1ccc(-c2ncn(CCCN3CCOCC3)c2-c2ccncc2)cc1 [SB-217780] | 6 | 0 | 0 | 0 | 1 | 0 | 0 | 14 | 0 | 0 | 4 | 0 | 0 | 0 | 10 | 32 | 24 | 0 | 1 | 46 |
| O=c1cc(N2CCOCC2)nc2n(Cc3ccc(F)c(Cl)c3)ccn12 [GSK2297099] | 0 | 11 | 22 | 0 | 0 | 10 | 0 | 0 | 0 | 0 | 36 | 0 | 9 | 0 | 0 | 0 | 15 | 0 | 16 | 0 |
| CC(C)(C)c1ccc(C(=O)Nc2cn3cc(-c4ccccc4)ccc3n2)cc1 | 0 | 8 | 0 | 18 | 0 | 6 | 6 | 0 | 7 | 3 | 0 | 0 | 8 | 0 | 9 | 0 | 6 | 5 | 0 | 49 |
| Nc1ncnc2c1ncn2-c1cccc2ccccc12 [SKF-97184] | 0 | 0 | 18 | 10 | 0 | 0 | 0 | 25 | 0 | 6 | 39 | 0 | 0 | 23 | 0 | 68 | 37 | 0 | 24 | 16 |
| Nc1nc(N)c2nc(-c3ccccc3)[nH]c2n1 [SKF-12778] | 0 | 0 | 0 | 4 | 0 | 13 | 28 | 52 | 9 | 0 | 11 | 0 | 5 | 4 | 25 | 43 | 74 | 0 | 16 | 9 |
| COc1ccc(-c2coc3ccc(-c4nnc(SCc5cccc(C#N)c5)o4)cc23)cc1 | 5 | 25 | 0 | 21 | 10 | 0 | 20 | 17 | 0 | 3 | 0 | 0 | 0 | 6 | 2 | 10 | 0 | 0 | 0 | 5 |
| CCC(=O)c1c(-c2ccccc2)c2cc(Cl)ccc2c(=O)n1Cc1cc(S(C)(=O)=O)n(CC(F)F)n1 | 2 | 0 | 0 | 0 | 0 | 0 | 0 | 0 | 0 | 1 | 10 | 0 | 0 | 0 | 6 | 0 | 0 | 0 | 0 | 0 |
| O=C(Nc1n[nH]c2nc(-c3ccccc3)c(Br)cc12)C1CC1 [SB-708998] | 11 | 0 | 0 | 14 | 0 | 10 | 0 | 28 | 0 | 11 | 18 | 25 | 14 | 24 | 14 | 14 | 1 | 0 | 30 | 0 |
| O=C(Nc1n[nH]c2cc(-c3ccccc3F)ccc12)C1CC1 [SB-733371] | 26 | 2 | 0 | 76 | 0 | 0 | 0 | 53 | 0 | 19 | 0 | 0 | 0 | 0 | 12 | 0 | 0 | 0 | 2 | 8 |
| Cc1nnc(-c2ccc3ncn(-c4ccc(S(C)=O)cc4)c3c2)o1 (centres unmarked) | 11 | 23 | 0 | 11 | 4 | 0 | 7 | 0 | 0 | 0 | 0 | 0 | 6 | 0 | 5 | 0 | 2 | 12 | 0 | 0 |
| COc1cc(OC)cc(-c2cc3cnc(N)nc3nc2NC(=O)NC(C)(C)C)c1 | 18 | 0 | 0 | 0 | 14 | 100 | 0 | 0 | 0 | 0 | 0 | 9 | 0 | 0 | 19 | 0 | 3 | 100 | 0 | 0 |
| Cc1nnc(-c2ccc(C)c(-c3ccc(C(=O)O)cc3)c2)o1 [GW608005] | 0 | 0 | 0 | 0 | 0 | 0 | 0 | 0 | 20 | 0 | 1 | 10 | 0 | 12 | 0 | 15 | 8 | 0 | 8 | 0 |
| Cc1c(Cn2c(C)nn3c(=O)cc(N4CCO[C@H](C)C4)nc23)cccc1C(F)(F)F [GSK2373690] | 0 | 0 | 0 | 0 | 0 | 13 | 4 | 0 | 6 | 11 | 0 | 0 | 14 | 0 | 3 | 0 | 0 | 22 | 14 | 0 |
| Cc1cc(Nc2nc(-c3cccc(C)n3)nc3ccccc23)ccn1 [GW872411] | 13 | 0 | 15 | 13 | 25 | 0 | 0 | 0 | 0 | 0 | 0 | 0 | 0 | 0 | 0 | 0 | 1 | 0 | 4 | 0 |

| Structure (SMILES) | %Inh [1] [%] | %Inh [2] [%] | %Inh [3] [%] | %Inh [4] [%] | %Inh [5] [%] | %Inh [6] [%] | %Inh [7] [%] | %Inh [8] [%] | %Inh [9] [%] | %Inh [10] [%] | %Inh [11] [%] | %Inh [12] [%] | %Inh [13] [%] | %Inh [14] [%] | %Inh [15] [%] | %Inh [16] [%] | %Inh [17] [%] | %Inh [18] [%] | %Inh [19] [%] | %Inh [20] [%] |
| --- | --- | --- | --- | --- | --- | --- | --- | --- | --- | --- | --- | --- | --- | --- | --- | --- | --- | --- | --- | --- |
| O=C1NC(=O)C(c2ccccc2)=C1Nc1cccc(O)c1 [SB-390534] | 13 | 26 | 98.4 | 16 | 5 | 0 | 4 | 0 | 0 | 37 | 0 | 0 | 0 | 0 | 14 | 14 | 0 | 0 | 0 | 12 |
| CN1C(=O)C(Nc2ccccc2)=C(c2ccccc2)C1=O [SB-300079] | 0 | 3 | 41 | 7 | 0 | 0 | 0 | 0 | 9 | 11 | 0 | 0 | 0 | 0 | 0 | 0 | 17 | 0 | 6 | 12 |
| C[C@@H]1CC[C@H](C(=O)NC2CCCCC2)CN1c1cc(-c2ccc3c(N)n[nH]c3c2)nc(N)n1 [GSK2291363] | 0 | 5 | 0 | 8 | 0 | 18 | 5 | 9 | 0 | 0 | 16 | 31 | 31 | 16 | 6 | 0 | 23 | 0 | 6 | 0 |
| O=C(Nc1n[nH]c2nc(-c3ccccc3)c(Cl)cc12)C1CC1 [SB-734909] | 15 | 0 | 6 | 8 | 0 | 0 | 0 | 0 | 0 | 0 | 29 | 0 | 0 | 0 | 4 | 25 | 16 | 0 | 22 | 20 |
| COC(=O)c1c(-c2ccccc2)c2cc(Br)ccc2c(=O)n1Cc1ccc(NC(=O)CCC(=O)O)cc1 | 0 | 19 | 0 | 0 | 17 | 0 | 0 | 0 | 0 | 35 | 0 | 0 | 0 | 9 | 39 | 4 | 0 | 0 | 8 | 11 |
| COc1cccc(C2=C(Nc3cccc(C(=O)O)c3)C(=O)NC2=O)c1 [SB-390770] | 37 | 7 | 0 | 4 | 0 | 12 | 8 | 56 | 0 | 0 | 15 | 23 | 15 | 0 | 48 | 19 | 0 | 0 | 26 | 6 |
| COc1cc2ncn(-c3cc(OCc4ccc(S(C)(=O)=O)cc4)c(C(N)=O)s3)c2cc1OC [GW869979] | 0 | 5 | 0 | 37 | 5 | 18 | 0 | 50 | 31 | 44 | 0 | 0 | 22 | 0 | 0 | 17 | 11 | 19 | 6 | 6 |
| Cl.NS(=O)(=O)c1cccc(Nc2cc(-c3ccc(F)cc3)n[nH]2)c1 [GW824645] | 2 | 0 | 0 | 45 | 0 | 0 | 0 | 40 | 44 | 31 | 0 | 0 | 0 | 0 | 0 | 0 | 9 | 0 | 15 | 47 |
| Cl.c1ccc(Cn2cnc3cc(Nc4ncnc5ccccc45)ccc32)cc1 [GW272142] | 0 | 0 | 0 | 0 | 0 | 15 | 0 | 0 | 0 | 0 | 0 | 12 | 10 | 0 | 0 | 13 | 21 | 0 | 7 | 0 |
| COc1cc2nccc(Nc3ccc(OCc4ccc(NC(C)=O)cc4)cc3)c2cc1OC.Cl [GW440135] | 1 | 0 | 0 | 0 | 0 | 16 | 0 | 37 | 0 | 21 | 3 | 0 | 26 | 0 | 6 | 9 | 5 | 0 | 0 | 0 |
| COc1cc(Nc2nccc(N3CCC(NC(=O)C(C)c4ccc(Cl)cc4)C3)n2)cc(OC)c1OC (centres unmarked) [GSK1379757] | 0 | 0 | 0 | 0 | 0 | 6 | 0 | 63 | 0 | 43 | 0 | 0 | 19 | 0 | 0 | 38 | 31 | 0 | 0 | 0 |
| Cc1cccc(-c2cc(-c3c[nH]nc3-c3ccccn3)ccn2)c1 [GW679395] | 0 | 0 | 0 | 59 | 0 | 4 | 9 | 0 | 13 | 20 | 0 | 24 | 0 | 23 | 0 | 9 | 27 | 0 | 0 | 0 |
| COc1cc(Nc2nccc(N3CCC(NC(=O)C4COc5ccccc5O4)C3)n2)cc(OC)c1OC (centres unmarked) [GSK1379761] | 0 | 8 | 0 | 0 | 28 | 6 | 0 | 77 | 31 | 61 | 0 | 0 | 9 | 13 | 10 | 81 | 29 | 0 | 8 | 0 |
| Cn1c(=O)c(F)c(Nc2ccc(I)cc2F)c2c(=O)n(OC[C@H](O)CO)cnc21 | 9 | 0 | 0 | 0 | 29 | 0 | 4 | 0 | 0 | 0 | 0 | 0 | 0 | 15 | 23 | 0 | 0 | 2 | 0 | 0 |
| Nc1nccc2scc(-c3ccc4c(c3)CCN4C(=O)Cc3ccccc3)c12 [GSK2576924] | 13 | 22 | 3 | 0 | 0 | 0 | 0 | 49 | 0 | 0 | 13 | 0 | 14 | 0 | 4 | 14 | 0 | 0 | 2 | 0 |
